Screening results deposited in PubChem BioAssay by National Center for Advancing Translational Sciences (NCATS).
Sampled rows, rich in hits. Any-hit rate of the full collection: about 12%.
HP1b chromo inh: blocks HP1-beta chromodomain binding to methylated histone tails | AID 540317 | AlphaScreen HP1-beta / biotin-H3K9me3 peptide binding | hit rate 0.56% among 390,000 | P83916 | Potency, µM (titrated, usually from 114 µM), without a hit: at the highest dose activity change, negative = inhibition, most hits filed as inhibitors; further: nearly all actives have a fitted effect of over 70% in size
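HP1-beta protein (50 nM final) preincubated 30 min at room temperature with biotinylated H3(1-18)K9me3 peptide (50 nM) in PBS pH 7.4, 0.01% Tween-20, then compound added for 30 min. AlphaScreen streptavidin donor/nickel chelate acceptor beads (10 ug/mL final), 30 min dark, luminescence read.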
JMJD2A Tudor inh: blocks the human JMJD2A Tudor domain; O75164; AlphaScreen JMJD2A-Tudor / H3K4me3 peptide binding; hit rate 4.4% among 390,000; Potency, µM (highest dose often 114 µM), without a hit: top-dose activity change, negative = inhibition, hits mostly inhibitors; AID 504339; further: on the % scale 0 is the no-effect control and ±100 the full control effect; nearly all actives have a fitted effect of over 50% in size
BAZ2B inh: inhibitors of human BAZ2B bromodomain; Q9UIF8; AlphaScreen BAZ2B-H3K14Ac peptide displacement; Potency, µM (series often up to 114 µM), for the others: at the top dose activity change, negative = inhibition, usual class: inhibitors; hit rate 4.4% among 360,000; AID 504333; further: on the % scale 0 is the no-effect control and ±100 the full control effect; nearly all actives have a fitted effect of over 60% in size
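In this displacement format the biotinylated H3(5-23) peptide acetylated at Lys14 serves as ligand at 50 nM, with BAZ2B at 50 nM in PBS pH 7.4 containing 0.01% Tween-20. Donor and acceptor beads are 10 ug/mL final.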
G9a block: inhibitors of human histone lysine methyltransferase G9a; G9a H3K9 monomethylation, AlphaScreen, 2 h; hit rate 8.8% among 350,000; Potency, µM (series often up to 102 µM), without a hit: top-dose activity, negative = inhibition, usual class: inhibitors; Q96KQ7; further: on the % scale 0 is the no-effect control and ±100 the full control effect; nearly all actives have a fitted effect of over 75% in size
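Signal arises when biotinylated H3K9 peptide, once monomethylated, bridges streptavidin donor and antibody-captured acceptor beads. Enzyme at 20 nM was preincubated 15 min with test compounds; peptide 500 nM and SAM 20 uM then reacted for 2 h.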
Sfp PPTase inh: Sfp phosphopantetheinyl transferase inhibition; Q9F4F7; Biochemical Sfp PPTase activity, qHTS; Potency, µM, for inactives: largest response in the series, negative = inhibition, usual class: inhibitors; hit rate 3.5% among 310,000; AID 1490;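 further: the enzyme is Sfp with the accession as filed and its product quenches rhodamine fluorescence; 0% = enzyme reaction without inhibitor and -100% = no enzyme wells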
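After 15 min at room temperature with compound, 15 nM Sfp received 5 uM rhodamine-CoA plus 12.5 uM BHQ-2-ybbR (50 mM Hepes pH 7.6, 10 mM MgCl2). Rate came from the fluorescence difference over 30 min, ex 525/em 598 nm.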
L3MBTL1 inh: L3MBTL1 (human) inhibition | Q9Y468 | AlphaScreen L3MBTL1–H3K9me1 peptide binding | Potency, µM (top dose mostly 57.1 µM), for inactives: at the top dose activity, negative = inhibition, most hits filed as inhibitors | hit rate 0.66% among 230,000 | AID 485360; further: on the % scale 0 is the no-effect control and ±100 the full control effect; nearly all actives have a fitted effect of over 60% in size
Target sequence (Q9Y468 whole entry, looked up): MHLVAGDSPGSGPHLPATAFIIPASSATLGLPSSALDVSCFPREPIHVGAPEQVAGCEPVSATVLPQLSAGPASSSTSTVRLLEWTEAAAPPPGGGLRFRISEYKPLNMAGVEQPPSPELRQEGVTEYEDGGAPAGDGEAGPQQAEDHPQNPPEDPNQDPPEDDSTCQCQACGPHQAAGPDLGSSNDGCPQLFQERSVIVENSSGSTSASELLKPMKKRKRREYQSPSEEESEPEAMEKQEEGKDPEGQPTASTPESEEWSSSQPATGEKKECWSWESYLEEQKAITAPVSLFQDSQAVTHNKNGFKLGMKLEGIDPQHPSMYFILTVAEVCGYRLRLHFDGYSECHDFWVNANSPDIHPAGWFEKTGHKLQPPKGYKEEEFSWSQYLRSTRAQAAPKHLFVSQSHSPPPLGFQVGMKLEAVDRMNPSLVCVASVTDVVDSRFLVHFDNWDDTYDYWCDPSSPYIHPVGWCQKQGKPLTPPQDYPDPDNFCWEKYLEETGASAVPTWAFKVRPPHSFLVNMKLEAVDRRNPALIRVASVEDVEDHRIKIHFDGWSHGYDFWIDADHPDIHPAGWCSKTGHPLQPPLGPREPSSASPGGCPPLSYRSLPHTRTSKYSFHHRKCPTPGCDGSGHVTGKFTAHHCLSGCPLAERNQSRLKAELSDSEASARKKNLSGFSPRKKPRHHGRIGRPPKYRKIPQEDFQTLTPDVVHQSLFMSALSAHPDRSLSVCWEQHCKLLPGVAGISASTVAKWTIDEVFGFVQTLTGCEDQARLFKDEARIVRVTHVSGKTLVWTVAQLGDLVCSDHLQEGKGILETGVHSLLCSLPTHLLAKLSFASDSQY
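First, the protein-peptide complex forms for 30 min at room temperature (L3MBTL1 50 nM, biotinylated H3K9me1 peptide 75 nM). Next, compounds are pin-transferred and incubated 30 min. Finally, AlphaScreen beads are added and read after 30 min.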
* = called active by the depositor; ? = inconclusive; . = no result given; ! = not confirmed by another sample; [ ] = remark or other dose. The call rests on the fitted dose curve; in most records, active means well fitted curve in the direction sought with a large enough effect; inconclusive means small, poorly fitted or top-dose-only effect, or another doubt; inactive means no such curve, though single readings can be large; an effect the other way counts as inactive or inconclusive. Potency means the concentration at half of the fitted maximal effect.

SMILES	HP1b chromo inh	JMJD2A Tudor inh	BAZ2B inh	G9a block	Sfp PPTase inh	L3MBTL1 inh
C=CCNC(=S)N1CCN(c2ncc3c(=O)c(C(=O)O)cn(CC)c3n2)CC1	22%	50µM*	-38%	.	11%	3%
O=c1cc(-c2ccccc2)oc2cc(O[C@@H]3O[C@H](CO)[C@@H](O)[C@H](O)[C@H]3O)c(O)c(O)c12	.	.	.	.	50µM*	.
COc1ccc(CN2CCCC(CO)(Cc3cccc(Cl)c3)C2)cc1OC (stereo not given)	14%	-29%	-1%	5%	2%	0%
Cc1ccc(NC(=O)CCCN2C(=S)NC(C)(C)CC2C)cc1 (stereo not given)	11%	-17%	-20%	-4%	26%	9%
Cc1cc(Oc2ccccc2)nc(-c2ccccc2O)n1	167%	119%	74%	128%[59 µM]	-15%	33%
Cc1ccc(CNC(=O)c2cc(Sc3ccc(F)cc3F)nc3ccccc23)cc1	31%	-24%	0%	-3%[59 µM]	.	.
CCOc1ccccc1NC1c2ccccc2C(=O)N1Cc1ccco1 (stereo not given)	-8%	?	?	45µM*	-7%	.
CC1CCN(CCOc2cccc(Br)c2)CC1	?	7.9µM*	56µM*	7.9µM*	?	-4%
COc1cccc(C(=O)NCc2nnc(SCC(=O)Nc3nccs3)n2-c2ccccc2)c1	30%	-7%	-4%	6%[59 µM]	18%	-12%
CCOC(=O)c1scc(-c2ccc(C)cc2)c1S(=O)(=O)N1CCN(c2ccccc2)CC1	34%	-25%	?	-25%[59 µM]	.	.
Cc1cc(C(=O)CSc2n[nH]c(N)n2)c(C)n1-c1cccc(F)c1	-19%	?	50µM*	?	-12%	.
COc1cc2c(cc1OC)n(CC(=O)Nc1ccc(C)cc1C)c(=O)n1nc(-c3ccccc3)nc21	51%	-4%	-2%	6%[59 µM]	.	.
CCc1ccccc1N1CC(c2nc3ccccc3n2CCOc2ccc(Cl)c(C)c2)CC1=O (stereo not given)	36%	-31%	8%	15%[59 µM]	.	.
CCC(C)(C)n1nnnc1C(c1cc2cc(C)ccc2[nH]c1=O)N1CCCC1 (stereo not given)	23%	-18%	-4%	8.9µM*	14µM*	-13%
O=c1[nH]cc(S(=O)(=O)Nc2ccc3c(c2)OCO3)c(=O)[nH]1	29%	-27%	-9%	50µM*	.	-5%
COC(=O)CNC(=O)C1(CC(C)C)C=CCN1C(C)=O (stereo not given)	.	.	.	.	30%	.
CCCCn1c(C)cc2c(c1=O)C1O[C@](c3ccc(OC)cc3)(Cc3cc(OC)c(OC)cc31)O2	.	.	-34%[22.9 µM]	-4%[2.33 µM]	-12%	.
Cc1ccc(-n2c(SCC(=O)NCc3ccco3)nc3nc4c(cc3c2=O)COC(C)(C)C4)cc1	27%	-29%	?	?	25µM*	-14%
COc1cc(CN2CCN(Cc3ccc(C)cc3)C(CCO)C2)cc(OC)c1O (stereo not given)	10%	-25%	-15%	45µM*	0%	-2%
Cc1ccc(Cl)cc1N1CCN(C(=O)Cc2c(C(=O)O)c(C)cn2C)CC1	14%	-27%	?	7%[59 µM]	.	.
CCSc1ncccc1-c1nc2ccccc2[nH]1	.	-6%	8%	-9%[59 µM]	2%	1%
Cc1cc2cc(CN(Cc3ccco3)S(=O)(=O)c3c(C)ccc4nsnc34)c(=O)[nH]c2cc1C	4%	-28%	-38%[57.1 µM]	2%	50µM*	-7%
CC(=O)c1ccc(NC(=O)CN2C(=O)c3cccnc3Sc3ccccc32)cc1	55%	-14%	28%	8%[59 µM]	.	.
Oc1ccccc1C=NN1CCCCCC1	?	45µM*	.	.	.	.
Oc1ccc(/C=N/n2c(-c3ccco3)csc2=Nc2cccnc2)c(O)c1	-7%	-27%	?	?	45µM*	-8%
SMILES	HP1b chromo inh	JMJD2A Tudor inh	BAZ2B inh	G9a block	Sfp PPTase inh	L3MBTL1 inh
O=C(Cn1cnc([N+](=O)[O-])n1)N/N=C/c1cccc2ccccc12	0%	-20%	-2%	45µM*	6%	2%
CCC(C)NC(=O)C1c2ccccc2C(=O)N(c2ccc(OC)cc2)C1c1ccc(OC)cc1 (stereo not given)	-9%	20µM*	3%	2%[59 µM]	19%	.
CC(C)N(CC#CCC(O)(c1ccccc1)c1ccccc1)CCO	20%	-2%[11.4 µM]	79µM*	13µM*	45µM*	-4%
COc1ccc(CCn2c(-c3ccc(C(C)(C)C)cc3)n[nH]c2=S)cc1OC	-31%	18µM*	-16%	?	-5%	1%[11.4 µM]
O=P(c1ccccc1)(c1ccccc1)C(O)c1ccccn1 (stereo not given)	35%	?	20µM*	.	79µM*	-12%
Cc1cc(C)n2c(Br)c(CSc3nc4ccccc4o3)nc2n1	30%	?	-4%	?	50µM*	-2%
COc1cc(C2CC(=O)N3CN(c4ccccc4C)CSC3=C2C#N)cc(OC)c1OC (stereo not given)	.	.	?	1.4µM*	2.8µM*	-11%
Cc1c(OCC(=O)C(C)(C)C)ccc2c3c(c(=O)oc12)CCCC3	30%	-5%	-20%	12%	5%	-3%
COc1ccc(NCc2cc3ccc(OC)cc3n(CC(=O)Nc3cccc(OC)c3)c2=O)cc1	21%	-10%	-21%	-33%[59 µM]	.	.
Cc1cc(C)cc(OCC(=O)Nc2nc(-c3cccnc3)cs2)c1	?	-14%	-5%	10µM*	45µM*	.
CC(=O)c1c(O)c2cccc3c2n(c1=O)CCC3	56%	-10%	-4%	14%	-6%	.
CCOc1ccc(-c2cc3c(=O)n(CC(=O)NCc4ccc(F)cc4)ccn3n2)cc1	27%	-25%	-9%	3%[12.7 µM]	.	.
CCCC(=O)Nc1ccccc1C(=O)OCc1cc(=O)n2nc(C(C)C)sc2n1	18%	-7%	-10%	19%[59 µM]	.	.
COc1cccc(Nc2nc3ccc(C(=O)c4ccccc4)cc3n3c(C)nnc23)c1	33%	-1%	-2%	6%[59 µM]	.	.
Cc1ccc2c(=O)cc(C(=O)N(Cc3ccc(N(C)C)cc3)C3CCS(=O)(=O)C3)oc2c1 (stereo not given)	27%	-30%	?	?	.	.
Cc1nn(C(=O)c2cccc([N+](=O)[O-])c2C)c(C)c1S(=O)(=O)N1CCCCCC1	12%[57 µM]	-8%	-20%	-3%[59 µM]	.	.
